Bioassay records as filed in PubChem BioAssay.
Artemis inh: inhibitors of human Artemis endonuclease activity | recombinant Artemis, quenched FAM hairpin cleavage fluorescence | inhibition, % at 10 µM | 30,000 tested, 0.78% active;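 active means at 10 µM dose, at least 30% inhibition, measured as corrected fluorescence normalized to stimulator and neutral control wells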
Target sequence (Q96SD1 whole entry, looked up): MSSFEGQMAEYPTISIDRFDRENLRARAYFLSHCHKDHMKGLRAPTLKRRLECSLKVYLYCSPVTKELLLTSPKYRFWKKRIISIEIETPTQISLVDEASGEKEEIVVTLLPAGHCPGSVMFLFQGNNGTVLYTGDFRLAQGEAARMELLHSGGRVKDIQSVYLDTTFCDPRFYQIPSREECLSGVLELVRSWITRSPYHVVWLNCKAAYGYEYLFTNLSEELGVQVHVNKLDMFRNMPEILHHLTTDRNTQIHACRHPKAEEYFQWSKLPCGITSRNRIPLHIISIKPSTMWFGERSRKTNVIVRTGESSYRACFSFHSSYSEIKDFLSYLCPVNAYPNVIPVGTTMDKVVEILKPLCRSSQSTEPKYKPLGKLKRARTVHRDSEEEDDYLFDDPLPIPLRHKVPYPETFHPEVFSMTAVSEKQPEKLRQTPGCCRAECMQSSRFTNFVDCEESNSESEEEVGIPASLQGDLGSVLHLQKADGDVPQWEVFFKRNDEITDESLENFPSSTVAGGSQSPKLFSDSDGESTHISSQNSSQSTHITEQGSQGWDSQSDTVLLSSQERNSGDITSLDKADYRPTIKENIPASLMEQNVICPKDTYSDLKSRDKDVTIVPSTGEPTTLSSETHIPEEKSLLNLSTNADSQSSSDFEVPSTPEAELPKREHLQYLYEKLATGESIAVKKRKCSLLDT
Large screens that a line does not name were inactive. This is one part of a sample in which hits are shown more often than they occur.

N#Cc1ccsc1NC(=O)CSc1ncnc2ccccc12	none
COc1ccc(-n2nnnc2-c2cn(C)nc2C(F)(F)F)cc1	none
CCC12CCCN3CCC4(C(=C(C(=O)OC)C1)Nc1ccccc14)C32 (stereo unspecified)	none
CSc1nc2nc(-c3ccccc3)cc(=O)n2[nH]1	none
CC(C)(C)c1ccc(C(=O)C=[N+]=[N-])cc1	none
CCOC(=O)C1CCCN(Cc2nc(N)nc(Nc3ccc(Cl)cc3)n2)C1 (stereo unspecified)	Artemis inh 34
COc1ccc(N2CCN(C(=O)CCNS(=O)(=O)c3ccc(Br)s3)CC2)cc1	none
O=C(O)CCN1C(=O)/C(=C/c2ccc(-c3nc4ccccc4s3)o2)SC1=S	none
CCCCCCCCCCCC(=O)NC(C(=O)OCC)C(O)c1cccc([N+](=O)[O-])c1 (stereo unspecified)	none
COc1cc(/C=N/NC(=O)C2c3ccccc3Oc3ccccc32)ccc1O	none
Cc1cc(C)n(-c2cc(N3CCN(C(=O)c4cccc(F)c4)CC3)ccc2[N+](=O)[O-])n1	none
Cc1cc(C)n(-c2nc(Nc3ccccc3C(F)(F)F)nc(-n3nc(C)cc3C)n2)n1	Artemis inh 57
CSC1=N/C(=C\c2ccc(C)cc2)C(=O)S1	none
N#Cc1ccccc1NC(=O)COC(=O)CSc1nc2ccccc2o1	none
COc1ccccc1N/C(N)=N/c1nc(CSc2ccc(C)cc2)cc(=O)[nH]1	Artemis inh 30
O=C(Nc1ccc(N2CCCC2)cc1)C(c1ccccc1)c1ccccc1	Artemis inh 52
c1ccc(-c2nc(N3CCCCCC3)c3ccccc3n2)nc1	Artemis inh 78
CCCC(=O)N1CCN(c2ccc(NC(=O)C(C)(C)C)cc2)CC1	none
O=c1oc2ccccc2n1CSc1nc2ccccc2s1	none
O=C(O)COc1ccc(/C=N/NC(=O)C2CCCN2S(=O)(=O)c2ccc(Cl)cc2)cc1 (stereo unspecified)	none
COc1cc(NCCCC(C)N)c2ncccc2c1 (stereo unspecified)	Artemis inh 55
COc1ccc(NC(=O)CSc2nc(C)cc(C)n2)cc1	none
C=CCN1C(=O)C(Cc2ccc(OCC)cc2)S/C1=N\N=C\c1cccs1 (stereo unspecified)	none
O=C(O)C(=O)/C(=C\c1cccc2ccccc12)c1ccc2ccccc2n1	Artemis inh 30
CC(=O)c1c(C)[nH]c(C(=O)COC(=O)CN(C)S(=O)(=O)c2ccc(Cl)cc2)c1C	none
C=CCOC(=O)C1=C(C)NC(SC)=C(C#N)C1c1ccc(OCC)cc1 (stereo unspecified)	none
COc1ccc(N/C(N)=N/c2nc(CSc3ccc(C)cc3)cc(=O)[nH]2)cc1	none
COc1ccccc1C(=O)Nc1ccc(N2CCCCC2)cc1	none
CC(C)CNS(=O)(=O)c1ccc(CCC(=O)Nc2ccc3c(c2)OCCO3)cc1	none
CCc1ccc(C(=O)Nc2cc3c(cc2Cl)OCCCO3)cc1	none
CCOC(=O)c1cnc2c(C)c(-c3ccccc3)[nH]n2c1=O	none
CC(=O)c1c(C)[nH]c(C(=O)CSc2nc3ccc(C)cc3[nH]2)c1C	none
CC1=NOC(=O)/C1=C\c1ccc(-c2cccc(Cl)c2)o1	none
O=C(CCCSc1ccccc1)Nc1nc(-c2ccccn2)cs1	Artemis inh 58
c1ccc(-c2nc(N3CCOCC3)c3ccccc3n2)nc1	none
COc1ccc(NC(=O)c2cc(S(=O)(=O)N3CCS(=O)(=O)CC3)ccc2Cl)cc1	none
Cc1ccc(N=Nc2c(N)[nH]n3c(=O)cc(-c4ccccc4)nc23)cc1	Artemis inh 48
Cc1noc(C)c1CSc1nc2ccccc2c(=O)n1-c1ccccc1	none
CN(C)CCCOc1nc2c(c(=O)n(C)c(=O)n2C)n1C	none
C=CCOC(=O)c1cc(-c2ccc(/C=C3\C(=O)NC(=O)C(C#N)=C3C)o2)ccc1Cl	Artemis inh 36
CCOC(=O)C1CCCN(C(=O)Cc2ccc(Cl)cc2)C1 (stereo unspecified)	none
C=CCN1CCN(c2ccncc2S(=O)(=O)N2CCOCC2)CC1	none
Cc1cccc(NC(=O)c2ccc3ccccc3n2)c1C	none
CCOC(=O)N1CCN(Cc2nc(N)nc(Nc3ccc(Oc4ccccc4)cc3)n2)CC1	Artemis inh 39
CCCCCCCCCCNC(=O)C(=O)Nc1ccccn1	none
Cn1cc(C(=O)Nc2ccc(F)c(F)c2)cn1	none
CCOC(=O)c1cnc(SC)nc1Sc1cc(Cl)ccc1Cl	none
COc1cccc(N=Nc2c(N)[nH]n3c(=O)cc(-c4ccccc4)nc23)c1	Artemis inh 36
CCOc1cccc(C(=O)NC(=S)Nc2ccc(N3CCCC3)cc2)c1	Artemis inh 43
CCCCCCCCC/C(=N\O)c1ccccn1	Artemis inh 35
Cc1[nH]n2c(=O)cc(C(C)(C)C)nc2c1-c1ccccc1	none
COc1ccc(C(=O)N2CCN(S(=O)(=O)N3CCOCC3)CC2)cc1OC	none
COc1cccc(C(C(=O)NC2CCCC2)N(Cc2ccc(C)cc2)C(=O)c2ccco2)c1OC (stereo unspecified)	none
COc1cc(-c2[nH]nc3c2C(c2ccoc2)C(C#N)=C(N)O3)cc(OC)c1OC (stereo unspecified)	none
CC(=O)NC1C(=O)Nc2c1cccc2C(F)(F)F (stereo unspecified)	none
Cc1cccc2cc(=O)[nH]c(C)c12	none
COc1cccc(CN(C(=O)c2ccco2)C(C(=O)NC2CCCC2)c2cccnc2)c1 (stereo unspecified)	none
Cc1ccc(Sc2ccc(N)cc2C#N)cc1	none
O=C(NS(=O)(=O)c1ccccc1)c1ccccc1F	none
CSc1nc2ccc(S(=O)(=O)NC3CCCCC3)cc2s1	none
COc1cc(OC)cc(C(=O)NC2CCN(CC(=O)Nc3cccc4ccccc34)CC2)c1	none
